# PubChem BioAssay AID493216 (National Center for Advancing Translational Sciences (NCATS), 2011)
# Calls of active or inactive are those of the source. The call rests on the fitted dose curve.
# Target: Polyunsaturated fatty acid lipoxygenase ALOX12 (Homo sapiens) (UniProt P18054)
# Experiment: Inhibitors of 12-hLO (12-human lipoxygenase): Cuvette-Based Hit Assay for Validation of Followup Compounds
# Details: purified 12-hLO, cuvette absorbance 234 nm
# Method: The enzyme activity of 12-hLO was determined by a direct measurement of product formation by monitoring the absorbance at 234 nm in a 2 mL cuvette. IC50 values of inhibitors were obtained by measuring the enzymatic rate at a variety of concentrations (Carroll et al, Segraves et al). This assay was used to validate actives or inconclusive putative inhibitors identified in the primary screen (see related BioAssay AIDs). Assay Provider: Holman, T.R., University of California, Santa Cruz Screening Center PI: Austin, Christopher P. Screening Center: NIH Chemical Genomics Center
# For control experiments, 2 mL of substrate buffer (10 uM arachidonic acid / 25 mM HEPES / 0.01% (v/v) Triton X-100, pH 8.0) was aliquoted in a cuvette with a magnetic stir bar. After equilibrium was ensured, an aliquot of inhibitor solvent was added (DMSO), and equilibrium was once again assured. The reaction was started by adding enzyme to the cuvette and the reaction was followed until completed. The inhibition experiments were performed as above, except the actual inhibitory compound was added instead of vehicle. To achieve an IC50, typically 5 concentrations of the inhibitor were studied. If the inhibitor concentration was constant, then five different reaction volumes were used. […] 3; No change in absorbance ensured. […] 5; No change in absorbance ensured. […]
# Chain of Polyunsaturated fatty acid lipoxygenase ALOX12 (Homo sapiens) (P18054 whole entry, looked up): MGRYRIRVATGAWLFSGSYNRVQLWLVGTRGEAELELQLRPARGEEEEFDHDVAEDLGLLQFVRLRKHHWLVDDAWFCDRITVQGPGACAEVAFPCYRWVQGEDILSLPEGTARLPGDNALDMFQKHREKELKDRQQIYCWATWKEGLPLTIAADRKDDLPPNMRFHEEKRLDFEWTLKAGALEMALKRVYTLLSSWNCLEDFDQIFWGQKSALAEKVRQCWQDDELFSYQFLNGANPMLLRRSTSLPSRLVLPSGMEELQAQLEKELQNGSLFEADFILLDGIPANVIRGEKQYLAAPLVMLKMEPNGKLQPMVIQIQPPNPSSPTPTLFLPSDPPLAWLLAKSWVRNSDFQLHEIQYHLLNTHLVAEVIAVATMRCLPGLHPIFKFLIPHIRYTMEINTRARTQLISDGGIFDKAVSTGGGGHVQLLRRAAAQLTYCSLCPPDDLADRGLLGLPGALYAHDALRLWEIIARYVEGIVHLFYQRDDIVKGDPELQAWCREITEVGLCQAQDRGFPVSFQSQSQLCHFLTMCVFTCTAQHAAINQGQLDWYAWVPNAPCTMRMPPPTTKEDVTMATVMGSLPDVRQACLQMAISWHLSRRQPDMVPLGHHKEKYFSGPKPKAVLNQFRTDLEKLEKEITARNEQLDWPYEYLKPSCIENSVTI
smiles,measurement,value
CC(Oc1ccc(Cl)cc1Cl)C(=O)Nc1ccc(S(=O)(=O)Nc2cnc3ccccc3n2)cc1 (stereo unspecified),Potency,22.6 µM (active)
